CRE-bla Fsk: alters forskolin-stimulated CRE reporter signaling in CHO cells; CHO CRE-bla reporter (cAMP response element driving beta-lactamase), forskolin EC10, beta-lactamase ratio; hit rate 2.5% among 71,000; Potency, µM (top dose mostly 38.2 µM), for the others: top-dose activity change, negative = inhibition, hits mostly activators; active = well fitted activation curve with a large enough effect in the signal ratio, with a control signal flat, not every such curve was filed as active; inconclusive = small, poorly fitted or top-dose-only effect, or effect the other way, or a change in a side signal; the % refers to the signal ratio; also: % of control where 0% means no effect
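CRE-bla CHO cells stimulated with EC10 NKH 477 (water-soluble forskolin) and compound titrations, 3 h at 37C; beta-lactamase read with CCF4 after 2 h at room temperature. Activity from 460/530 nm emission ratio, AC50 values for positive or negative modulation.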
IkB sig inh: IkB pathway inhibition in ABC-DLBCL cells; hit rate 0.04% among 110,000; ABC-DLBCL IkBa-CBG/CBR dual luciferase ratio, 4 h; response scale: scaled: untreated 0%, proteasome inhibitor 100%; AID 445; Potency, µM (titrated, usually from 57.1 µM), without a hit: top-dose IkBa stabilization activation; active = well fitted curve in the direction sought with a large enough effect in the signal ratio, not every such curve was filed as active; inconclusive = small, poorly fitted or top-dose-only effect, or a change in a side signal; the % refers to the signal ratio;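 also: the direction sought is a rising ratio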
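Luminescence ratio of IκBα-fused green versus native red beetle luciferase in OCI-Ly3 cells, 4 h post-doxycycline with compound; red signal alone, scaled from basal (0%) to zero light (-100%), flagged nonspecific or cytotoxic effects.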
Peg3 imprint: inducers of genomic imprint erasure in mouse ES cells | mouse ES Peg3-LacZ reporter, beta-gal luminescence, 40 h | Potency, µM (highest dose often 60.7 µM), without a hit: at the highest dose activity change, positive = activation, actives largely listed as activators | hit rate 0.02% among 110,000 | AID 1948
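Each well holds 300 Peg3LacZ-Neo (maternal) female ES cells incubated 40 h at 37C, 5% CO2. LacZ is measured by BetaGlo luminescence, with AC50 and maximum efficacy derived from dose-response curves.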
ERK AVP block: blocks ERK signaling stimulated by vasopressin; hit rate 0.99% among 72,000; HEK293-V1b, vasopressin-stimulated pERK AlphaScreen; Potency, µM (highest dose often 57.5 µM), for inactives: at the highest dose activity, negative = inhibition, actives largely listed as inhibitors; AID 995; also: % is scaled to controls: 0 for no effect and ±100 for the full control effect; nearly all actives have a fitted effect of over 55% in size
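Phosphorylated ERK1/2 detected via AlphaScreen bead proximity in lysates of V1b-expressing HEK293 cells given 25 nM vasopressin for 5 min after 30 min compound exposure (37 °C). AC50 from Hill equation; basal DMSO 0%, vasopressin 100%.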
Numbers without * were called inactive; ? = inconclusive; nt = not tested or not shown; ! = not active in a repeat; [ ] = another dose, or the depositor's remark. The full list was thinned out, with hits kept by preference. Unless noted, calls follow the shape of the dose curve; as a rule, active = well fitted curve in the direction sought with a large enough effect; inconclusive = small, poorly fitted or top-dose-only effect, or another doubt; inactive = no such curve, though single readings can be large; an effect the other way counts as inactive or inconclusive. Potency is read from the fitted curve at half-maximal effect.

SMILES | CRE-bla Fsk | IkB sig inh | Peg3 imprint | ERK AVP block
COc1ccc(-c2nc3cnc(N4CCOCC4)nc3n(CCC#N)c2=O)cc1 | ? | -1%[11.4 µM] | nt | 12%
CC1CCCCN1c1nc(-c2ccc(C(C)(C)C)cc2)nc2ccccc12 (stereo not drawn) | nt | 8% | -7%[10.9 µM] | nt
COc1ccc2c(c1)c1ccccc1n2C | 0% | -1% | 1% | -12%
CSc1nc2c(c(=O)[nH]c(=O)n2C)n1C/C=C(\C)Cl | 13µM* | 0% | -13% | -25%
Cn1c(=O)c2c(-c3ccccc3)n3c4ccccc4ncc3c2n(C)c1=O | 4µM* | -1% | 3% | -8%
CC(=O)C(C)Oc1ccc2c3c(c(=O)oc2c1C)CCCC3 (stereo not drawn) | ? | -8% | -19% | ?
Cn1c(=O)n(Cc2ccc(F)cc2)c(=O)c2c1nc1n2CCCN1Cc1ccccc1 | 7% | 1% | -4% | -4%
CCSc1nc2cc(OC)c(OC)cc2c(=O)n1CC | 10µM* | -3% | 6% | ?
O=c1c2ccccc2c2ccccc2c(=O)n1Cc1ccco1 | -5% | 3% | -9% | -14%
Cc1nn(Cc2ccccc2)c(C)c1NC(=O)c1cc(-c2ccco2)on1 | ? | 5% | -28% | ?
CC(C)C(c1nnnn1Cc1ccco1)N1CCN(c2nc3ccccc3s2)CC1 (stereo not drawn) | ? | 4% | -16% | 2µM*
COc1ccc2c(c1)c1nnc(SCC(=O)N3C(C)CCCC3C)nc1n2C (stereo not drawn) | 0.79µM* | 0% | -4% | ?
Cc1nc(N(C)C)c2sc(=S)n(C)c2n1 | 2.5µM* | -2% | 0% | 2%
CCOc1ccccc1C1CC(=O)Nc2cc3c(cc21)OCCO3 (stereo not drawn) | 10µM* | 5% | -20% | -27%
CCC(=O)N1CCN(c2ccc(NC(=O)c3cc4ccccc4o3)cc2Cl)CC1 | ? | ? | -14% | 32µM*
COCCn1c(=O)c(-c2ccccc2)nc2cnc(N(C)C)nc21 | ? | -2%[11.4 µM] | -8% | 15%
O=C1CC(c2cccs2)Cc2nc(NCC3CCCO3)ncc21 (stereo not drawn) | 13% | -1% | -7% | 20µM*
COc1cccc(-c2nc(NCc3cccnc3)c3ccccc3n2)c1 | 13µM* | -1%[11.4 µM] | -9% | ?
NC(=O)c1ccccc1NS(=O)(=O)Cc1ccc(Cl)cc1 | -5% | 7% | -11% | -2%
Cc1ccc2c(c1)N[C@H](c1ccc(C(=O)O)cc1)c1cccn1-2 | 1%[7.6 µM] | 2%[11.4 µM] | -3%[10.9 µM] | 24%[11.5 µM]
O=S(=O)(c1ccccc1Cl)N1CCC(O)(c2ccc3c(c2)OCO3)CC1 | -7% | 6% | -9% | 32µM*
Cc1csc2nc3ccccc3c(=O)n12 | 10µM* | 9% | -2% | -14%
CC(C)=C[C@H]1[C@@H](C(=O)Oc2ccccc2C(C)C)C1(C)C | ? | 0%[11.4 µM] | -13%[10.9 µM] | 11%[11.5 µM]
CC(C)CC(=O)Nc1cccc(-c2cn3ccsc3n2)c1 | 31% | 0% | -11% | 16µM*
C[C@@]12C=Cc3occc3C1CC[C@@]13C[C@@H](CCC12)[C@@](O)(CO)C3 (stereo partly drawn) | nt | nt | -33% | nt
SMILES | CRE-bla Fsk | IkB sig inh | Peg3 imprint | ERK AVP block
CCOC(=O)c1ccccc1NC(=O)c1ccc(NS(C)(=O)=O)cc1 | 13µM* | -2% | -3% | 25µM*
Cc1cc(C)n(-c2nc(NCCO)c3c4c(sc3n2)CCCC4)n1 | ? | -2% | -15% | -17%
COc1cc(C(=O)Nc2nc(-c3cccs3)cs2)cc(OC)c1OC | ? | ? | -6% | 3.2µM*
CN1CCc2c(cc(O)c(O)c2Cl)[C@H](c2cccc(Cl)c2)C1 | -3% | 8% | nt | 7%
CCOC(=O)c1c(C)c2c(n1C)CCC/C2=N\O | ? | -2% | -10% | 3.2µM*
Cc1nc(N2CCOCC2)c2oc3ccccc3c2n1 | ? | 0% | -8% | ?
COc1ccccc1CCn1c(=O)c(-c2cccs2)nc2cncnc21 | ? | -1%[11.4 µM] | -2% | -24%
COc1ccc(-c2cc([C@H](O)C3CCCCN3)c3ccccc3n2)cc1 (stereo partly drawn) | nt | nt | -9%[10.9 µM] | nt
OCc1ccc(-c2ccc(-c3ccc(CO)s3)o2)s1 | nt | nt | -62% | nt
CC(=O)c1sc(Nc2nc3ccc(F)cc3s2)nc1C | 13µM* | ? | -47% | 9%
CCOc1ccc(CCNC(=O)c2oc3c(c2C)-c2[nH]ncc2CC3)cc1OCC | 2.5µM* | -1% | 17% | ?
C[C@H]1[C@H](C)CC[C@]2(C(=O)O)CC[C@]3(C)C(=CC[C@@H]4[C@]5(C)C[C@H](O)[C@@H](O)[C@@](C)(CO)[C@@H]5[C@H](O)C[C@@]43C)[C@H]12 | -9%[7.6 µM] | 0%[11.4 µM] | nt | 4%[11.5 µM]
O=C(c1[nH]o[n+](=O)c1C(=O)c1csc2ccccc12)c1csc2ccccc12 | -18%[7.6 µM] | 9%[11.4 µM] | nt | -6%[11.5 µM]
COc1ccc(CCNC[C@H](O)c2ccc(O)cc2)cc1OC | ? | 7% | nt | -5%
COc1cc2c(C(=O)NC3CCCCCC3)cn(C)c(=O)c2cc1OC | 2µM* | -1% | -1% | -9%
CC(C)C(c1nnnn1Cc1ccco1)N1CCN(C2CCCC2)CC1 (stereo not drawn) | -16% | 3% | -13% | 13%
Cc1nc2ccccc2c(=O)n1N | -5% | 1% | -1% | -12%
O=C(COc1ccc(Cl)cc1)Nc1nc(-c2cccs2)cs1 | 10% | ? | -9% | 25µM*
CCn1c(=O)c2cc(C(=O)N3CCOCC3)sc2c2ccccc21 | 2µM* | 6% | -1% | ?
COC(=O)c1ccccc1NC(=O)C(C)Oc1ccccc1 (stereo not drawn) | 13µM* | -2% | -15% | -10%
CCNC(=O)CSc1nc2cc(OC)c(OC)cc2c(=O)n1CCC1=CCCCC1 | 20% | 0% | -10% | 6%
Cc1nc2cnc(N(C)C)nc2n(CCC#N)c1=O | 13µM* | 0%[11.4 µM] | 8% | -12%
CCN(CC)S(=O)(=O)c1cc(C(=O)OCC(=O)c2ccc3c(c2)NC(=O)CO3)ccc1F | 13% | ? | -6% | 32µM*
COc1ccc(OC)c(-c2cc(C(=O)N3CCc4ccccc4C3)no2)c1 | 5µM* | ? | -16% | 45%
COC(=O)c1c(N)n(-c2ccc(OC)c(Cl)c2)c2nc3ccccc3nc12 | nt | 0% | -16%[10.9 µM] | nt
SMILES | CRE-bla Fsk | IkB sig inh | Peg3 imprint | ERK AVP block
Cc1nc2cnc(Oc3ccccc3)nc2n(Cc2cccs2)c1=O | 13µM* | 1%[11.4 µM] | ? | -14%
CNC(=O)c1cc2c(=O)n3cc(C)ccc3nc2n(C(C)C)c1=N | 13µM* | 0% | -5% | 4%
COc1ccccc1N1CCN(C(=O)CCc2ccc(S(=O)(=O)NCC(C)C)cc2)CC1 | -15% | ? | -15% | 25µM*
CCOC(=O)c1c(NC(=O)c2ccco2)sc2c1CCCC2 | ? | 2% | 0% | -12%
Cc1cccn2c(=O)c3cc(C(=O)NCC4CCCO4)c(=N)n(Cc4cccnc4)c3nc12 (stereo not drawn) | ? | 1% | -6% | -10%
Cc1ccc(-c2nnc3c4ccccc4c(C)nn23)cc1S(=O)(=O)N1CCN(CCO)CC1 | 3.2µM* | -1% | -16% | ?
